Screening data from PubChem BioAssay.
Rows were chosen to be rich in hits. Some 10% of all compounds tested hit in one or more screens of this group.
ALDH1A1 inh: qHTS Assay for Inhibitors of Aldehyde Dehydrogenase 1 (ALDH1A1). Potency, µM (doses to about 75.3 µM), inactives show at the highest dose activity, negative = inhibition, most hits filed as inhibitors. 7.3% of 220,000 active. Aldehyde dehydrogenase 1A1 (Homo sapiens), P00352. Purified ALDH1A1, NADH fluorescence, propionaldehyde substrate;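 note: potency is the fitted concentration of half-maximal effect; plate controls were no enzyme wells and a reference inhibitor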
LMNA splice mod: qHTS Assay for Modulators of Lamin A Splicing; HeLa LMNA splicing GFP/RFP minigene ratio, 48 h; Potency, µM (highest dose often 46.1 µM), for the others: at the highest dose ratio change, negative = inhibition, actives largely listed as inhibitors; 0.01% of 200,000 active; active = well fitted inhibition curve with a large enough effect in the signal ratio, with a control signal flat, not every such curve was filed as active; inconclusive = small, poorly fitted or top-dose-only effect, or effect the other way, or a change in a side signal; the % refers to the signal ratio; note: potency is the fitted concentration of half-maximal effect
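S3 HeLa stable clones carrying a lamin A-EGFP splicing minigene plus DsRed2 were seeded at 600 cells/well in Opti-MEM with 2% FBS, pin-dosed and incubated 48 h at 37°C. Acumen cytometry (488 nm) gave the GFP/RFP total-intensity ratio.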
HPGD inh: qHTS Assay for Inhibitors of HPGD (15-Hydroxyprostaglandin Dehydrogenase). 15-hydroxyprostaglandin dehydrogenase [NAD(+)] (Homo sapiens), P15428. purified HPGD, NADH fluorescence kinetic, PGE2 substrate. Potency, µM, inactives show top-dose activity change, negative = inhibition, hits mostly inhibitors. 4.3% of 150,000 active. AID 894, 2007; note: potency is the fitted concentration of half-maximal effect
Target sequence (P15428 whole entry, looked up): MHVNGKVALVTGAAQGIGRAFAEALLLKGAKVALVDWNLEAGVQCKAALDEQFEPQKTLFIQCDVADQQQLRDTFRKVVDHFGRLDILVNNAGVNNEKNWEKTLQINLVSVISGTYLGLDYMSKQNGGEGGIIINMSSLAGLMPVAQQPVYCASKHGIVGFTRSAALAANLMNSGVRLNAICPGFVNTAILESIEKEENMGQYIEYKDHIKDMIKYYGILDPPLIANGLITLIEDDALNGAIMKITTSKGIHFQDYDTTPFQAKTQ
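NADH formation kinetics: reaction with 30 uM PGE2 and 1 mM NAD+ (final), 20 nM enzyme, Tris-HCl pH 8 with Tween 20, after 15 min compound preincubation at room temperature. Fluorescence change, last versus first of five reads.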
PNC inhibitor: High Content Assay for Compounds that inhibit the Assembly of the Perinucleolar Compartment | PC3M PTB-GFP, PNC prevalence imaging, 16 h; stronger effect = lower value | activity change (PNC), negative = inhibition, % at 10 µM | 3.1% of 140,000 active | AID 2417, 2010;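 active = readout at or below -70, meaning at least 70% loss of cells showing the perinucleolar compartment, a nuclear body marking cancer cells; inconclusive = readout between -30 and a set limit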;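 note: plate controls were DMSO wells for no effect and camptothecin positive control wells for full effect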
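Compounds are pinned in duplicate onto adhered PC3M cells stably expressing GFP-tagged PTB and incubated 16 h at 37 C. Cells are then fixed, nuclei stained with Hoechst, and PNC-positive cells counted.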
KinaseGlo FLuc: Counterscreen for Luciferase (Kinase-Glo TM) Inhibition | Potency, µM (doses to about 38.3 µM), without a hit: at the top dose activity change, negative = inhibition, most hits filed as inhibitors | Luciferin 4-monooxygenase (Photuris pensylvanica), Q27757 | AID 1379, 2008 | Kinase-Glo luciferase, ATP luminescence, 8 min | 0.28% of 200,000 active; active = well fitted inhibition curve with a large enough effect; inconclusive = small, poorly fitted or top-dose-only effect; note: potency is the fitted concentration of half-maximal effect; nearly all actives have a fitted effect of over 60% in size
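Recombinant Kinase-Glo luciferase, 10 uM ATP (linear range), luciferin; imidazole pH 7.2 / KCl / MgCl2 / Tween / BSA buffer; 8 min RT; luminescence.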
The depositor's hits bear a star; u = inconclusive; x = no result shown; ! = a repeat was not active; [ ] = another dose, or the depositor's remark. Unless noted, calls come from the whole dose curve; as a rule, active = well fitted inhibition curve with a large enough effect (not every such curve was filed as active); inconclusive = small, poorly fitted or top-dose-only effect, or another doubt; inactive = no such curve, though single readings can be large or run the other way. Unless noted, % is set by controls: 0 for no effect and ±100 for the full control effect.

SMILES	ALDH1A1 inh	LMNA splice mod	HPGD inh	PNC inhibitor	KinaseGlo FLuc
CC(=O)Nc1ccc(NC(=O)Cn2cnc3c(nnn3Cc3ccc(F)cc3)c2=O)cc1	11µM*	x	x	x	4%
COc1ccc(NC(=O)CSc2nnc(NC(=O)Nc3ccccc3)s2)c(OC)c1	x	13%[46 µM]	x	x	x
COCCn1c(=O)c(-c2cccs2)nc2cnc(Oc3cccc(Cl)c3)nc21	u	x	u	x	-1%
O=C(O)C1Cc2ccccc2CN1C(=O)c1ccccc1 (stereo not given)	14%	-6%	-5%	-97*	4%
COCCNC(=O)CSc1ncnc2sccc12	-3%	11%	18µM*	-20	0%
Cc1cc(C(F)F)n2ncc(C(=O)N3CCc4ccccc4C3)c2n1	u	-8%	22µM*	-22	0%
CCC1=C2CC[C@H]3C(=O)N(CC(=O)OC)C(=O)[C@H]3[C@H]2[C@@]2(C)C(=O)N(CC3CC3)C(=O)N2C1=O	-8%	x	-5%	x	-9%
O=C(CC(=O)c1ccncc1)c1ccccc1	3.5µM*	x	3.5µM*	x	-4%[7.66 µM]
N=C(c1ccc([N+](=O)[O-])cc1)N1CCCCC1	3%	x	x	x	-1%
Nc1c(-c2ccc(Cl)cc2)cnc2ncnn12	18%	-2%	-13%	-109*	5%
CNc1ncncc1-c1ccccc1OC	u	9%	-16%	x	-5%
Cc1ccc(/C=C2/C(=O)N(c3ccccc3)C(=S)N2C)o1	4µM*	4%	-23%	16	-5%
O=C(NCCCN1CCN(c2ccc(F)cc2)CC1)c1ccc2nc(Cc3ccccc3)oc2c1	x	-18%[46 µM]	x	x	x
COc1ccc(-c2nnc3n(CCc4ccccc4)c(=O)c4ccccc4n23)cc1OC	1.8µM*	-17%	x	15	x
CCOc1ccc(CNC(=O)c2cnc3sc(N(CC)CC)nn3c2=O)cc1OC	x	7%[46 µM]	x	x	x
COc1ccc(C(=O)CSc2nc3ccccc3n2CC(=O)NC(C)(C)C)cc1	2.2µM*	5%	-2%	54	0%
CCn1c(N)c(C(=O)NCCCOC)sc1=S	3.2µM*	-2%	14µM*	u	6%
COc1cccc(NC(=S)/C(=C(\[O-])c2ccc(OC(F)F)cc2)[n+]2ccccc2)c1	20µM*	-3%[46 µM]	x	x	-3%
COc1ccc(NC(=O)COC(=O)c2ccc(Cl)c(S(N)(=O)=O)c2)c([N+](=O)[O-])c1	u	1%[46 µM]	x	x	x
COc1ccc(S(=O)(=O)N(C)C)cc1NCC(=O)Nc1cccc(C#N)c1	20µM*	x	x	x	2%
Cc1cn2c(=O)cc(COC(=O)COc3ccccc3C)nc2s1	x	2%[46 µM]	x	x	x
O=C(OC1CCOC1=O)c1ccc(Cl)c(S(=O)(=O)N2CCCCC2)c1 (stereo not given)	-3%	12%[46 µM]	x	x	3%
CCCCOc1ccc(Cc2n[nH]c(=S)n2N)cc1	10%	u	2.5µM*	62	7%
O=C(O)CNS(=O)(=O)c1cc(Cl)c(Cl)cc1Cl	15%	-1%	-13%	22	4%
Cc1ccc(-n2c(C(C)n3nc(C)c([N+](=O)[O-])c3C)n[nH]c2=S)cc1 (stereo not given)	-7%	-3%	-14%	2	1%
SMILES	ALDH1A1 inh	LMNA splice mod	HPGD inh	PNC inhibitor	KinaseGlo FLuc
COC(=O)C/C=C\[C@H](C)[C@@H](OCc1ccccc1Br)C(C)C	1%[13.5 µM]	x	x	x	x
C[C@]12C[C@@](C)(C=C1/C=C/c1ccc(F)cc1)C(=O)C[C@H]2c1ccc(F)cc1	3%	x	-5%	x	-5%
O=S(=O)(NCCS(=O)(=O)N1CCN(c2cccc(Cl)c2)CC1)c1ccc(F)cc1	x	8%[46 µM]	x	x	x
O=C(O)c1ccc(NS(=O)(=O)/C=C/c2ccccc2)cc1O	10µM*	7%	-21%	-10	5%
CCCOc1cccc(C(=O)NC(=S)Nc2cccc(NC(=O)c3ccccc3Cl)c2)c1	13µM*	-6%	-12%	u	7%
CCCc1cc(OC)c2c(c1)OCO2	u	x	-20%	x	-3%
CCCCS(=O)(=O)/C=C\C1C2C=CC(C2)C1S(=O)(=O)CCCC (stereo not given)	u	u	1%	41	-3%
COc1ccc(S(=O)(=O)NCC2CCCN(C(=O)C3CCCC3)C2)cc1 (stereo not given)	3.5µM*	0%[46 µM]	x	x	2%
COCC1C2CC[C@H]3C(OCc4ccc(OC)cc4)OC[C@]4(C)[C@H]3C2=C(CN4C(=O)OC(C)(C)C)[C@H](C)C1COC (stereo not given in full)	u	x	u	x	-5%
CCOC(=O)CSc1nc(C)c2cc(OC)ccc2n1	u	12%	u	58	1%
c1ccc(CNc2nc3ccccc3[nH]2)cc1	4%	1%	-13%	-19	8%
Clc1cccc(N2CCN(c3nnnn3-c3ccccc3)CC2)c1	u	u	x	x	-1%
C=CCC1C=CC(Oc2ccc(OC)cc2)C(CO)O1 (stereo not given)	8%[13.5 µM]	x	x	x	x
O=C(CSC1CC(=O)N(CCc2ccccc2)C1=O)Nc1cccc(Cl)c1 (stereo not given)	-7%	0%	7.9µM*	-2	8%
O=C(CCCCl)NC(=S)Nc1ccc(CN2CCOCC2)cc1	20µM*	x	x	x	x
NC(=O)CC[C@H](NC(=O)c1ccc(F)cc1)C(=O)OCC(=O)Nc1c(F)c(F)c(F)c(F)c1F	14%	0%	-7%	-92*	-3%
N#CCCn1cnc2c1NC=NC2Cl (stereo not given)	-4%	x	-5%	x	0%
Cc1ccc(Cn2c(CNS(=O)(=O)c3ccc(C(C)(C)C)cc3)nc3cccnc32)cc1	x	-23%[46 µM]	x	x	x
O=C(c1ccccc1)[C@@H]1[C@@H](C(=O)c2ccc(F)cc2)[C@@]2(C(=O)Nc3ccccc32)[C@H]2c3ccccc3C=CN12	11µM*	u	x	26	x
O=C(c1ccc2nc(N3CCCCC3)sc2c1)N1CCN(c2ccccn2)CC1	28µM*	-3%	u	51	-1%
Cc1nn(Cc2ccccc2)c(C)c1/C=N/NC(=O)c1cccnc1	-6%	-13%	32µM*	u	-4%
Cc1ccccc1-c1nn(-c2ccc(F)cc2F)cc1CNCCN(C)C	-11%	u	x	x	-1%
c1ccc(CCc2nc3ccccc3[nH]2)cc1	4%	u	x	x	-15%
C=CCSc1nc2c(c(=O)[nH]c(=O)n2C)n1C/C=C(/C)Cl	u	5%	-25%	-28	-2%
COc1ccc(/C=N/c2oc(C)c(C)c2C#N)c(OC)c1	13µM*	7%[46 µM]	x	x	1%
